Screening results deposited in PubChem BioAssay by Broad Institute.
UGM FP inh: inhibitors of M. tuberculosis UDP-galactopyranose mutase; P9WIQ1; purified UGM, fluorescence polarization probe displacement; inhibition, % at 10 µM; hit rate 0.06% among 320,000; AID 504406; in the data active means inhibition above about 10%, passing the limit was not always enough
TcdB GH inh: TcdB glycohydrolase inhibition; P18177; hit rate 0.24% among 350,000; TcdB glycohydrolase enzymatic assay, plate reader; inhibition, % at 9.99 µM; in the data active means inhibition above about 10%
Target sequence (P18177 whole entry, looked up): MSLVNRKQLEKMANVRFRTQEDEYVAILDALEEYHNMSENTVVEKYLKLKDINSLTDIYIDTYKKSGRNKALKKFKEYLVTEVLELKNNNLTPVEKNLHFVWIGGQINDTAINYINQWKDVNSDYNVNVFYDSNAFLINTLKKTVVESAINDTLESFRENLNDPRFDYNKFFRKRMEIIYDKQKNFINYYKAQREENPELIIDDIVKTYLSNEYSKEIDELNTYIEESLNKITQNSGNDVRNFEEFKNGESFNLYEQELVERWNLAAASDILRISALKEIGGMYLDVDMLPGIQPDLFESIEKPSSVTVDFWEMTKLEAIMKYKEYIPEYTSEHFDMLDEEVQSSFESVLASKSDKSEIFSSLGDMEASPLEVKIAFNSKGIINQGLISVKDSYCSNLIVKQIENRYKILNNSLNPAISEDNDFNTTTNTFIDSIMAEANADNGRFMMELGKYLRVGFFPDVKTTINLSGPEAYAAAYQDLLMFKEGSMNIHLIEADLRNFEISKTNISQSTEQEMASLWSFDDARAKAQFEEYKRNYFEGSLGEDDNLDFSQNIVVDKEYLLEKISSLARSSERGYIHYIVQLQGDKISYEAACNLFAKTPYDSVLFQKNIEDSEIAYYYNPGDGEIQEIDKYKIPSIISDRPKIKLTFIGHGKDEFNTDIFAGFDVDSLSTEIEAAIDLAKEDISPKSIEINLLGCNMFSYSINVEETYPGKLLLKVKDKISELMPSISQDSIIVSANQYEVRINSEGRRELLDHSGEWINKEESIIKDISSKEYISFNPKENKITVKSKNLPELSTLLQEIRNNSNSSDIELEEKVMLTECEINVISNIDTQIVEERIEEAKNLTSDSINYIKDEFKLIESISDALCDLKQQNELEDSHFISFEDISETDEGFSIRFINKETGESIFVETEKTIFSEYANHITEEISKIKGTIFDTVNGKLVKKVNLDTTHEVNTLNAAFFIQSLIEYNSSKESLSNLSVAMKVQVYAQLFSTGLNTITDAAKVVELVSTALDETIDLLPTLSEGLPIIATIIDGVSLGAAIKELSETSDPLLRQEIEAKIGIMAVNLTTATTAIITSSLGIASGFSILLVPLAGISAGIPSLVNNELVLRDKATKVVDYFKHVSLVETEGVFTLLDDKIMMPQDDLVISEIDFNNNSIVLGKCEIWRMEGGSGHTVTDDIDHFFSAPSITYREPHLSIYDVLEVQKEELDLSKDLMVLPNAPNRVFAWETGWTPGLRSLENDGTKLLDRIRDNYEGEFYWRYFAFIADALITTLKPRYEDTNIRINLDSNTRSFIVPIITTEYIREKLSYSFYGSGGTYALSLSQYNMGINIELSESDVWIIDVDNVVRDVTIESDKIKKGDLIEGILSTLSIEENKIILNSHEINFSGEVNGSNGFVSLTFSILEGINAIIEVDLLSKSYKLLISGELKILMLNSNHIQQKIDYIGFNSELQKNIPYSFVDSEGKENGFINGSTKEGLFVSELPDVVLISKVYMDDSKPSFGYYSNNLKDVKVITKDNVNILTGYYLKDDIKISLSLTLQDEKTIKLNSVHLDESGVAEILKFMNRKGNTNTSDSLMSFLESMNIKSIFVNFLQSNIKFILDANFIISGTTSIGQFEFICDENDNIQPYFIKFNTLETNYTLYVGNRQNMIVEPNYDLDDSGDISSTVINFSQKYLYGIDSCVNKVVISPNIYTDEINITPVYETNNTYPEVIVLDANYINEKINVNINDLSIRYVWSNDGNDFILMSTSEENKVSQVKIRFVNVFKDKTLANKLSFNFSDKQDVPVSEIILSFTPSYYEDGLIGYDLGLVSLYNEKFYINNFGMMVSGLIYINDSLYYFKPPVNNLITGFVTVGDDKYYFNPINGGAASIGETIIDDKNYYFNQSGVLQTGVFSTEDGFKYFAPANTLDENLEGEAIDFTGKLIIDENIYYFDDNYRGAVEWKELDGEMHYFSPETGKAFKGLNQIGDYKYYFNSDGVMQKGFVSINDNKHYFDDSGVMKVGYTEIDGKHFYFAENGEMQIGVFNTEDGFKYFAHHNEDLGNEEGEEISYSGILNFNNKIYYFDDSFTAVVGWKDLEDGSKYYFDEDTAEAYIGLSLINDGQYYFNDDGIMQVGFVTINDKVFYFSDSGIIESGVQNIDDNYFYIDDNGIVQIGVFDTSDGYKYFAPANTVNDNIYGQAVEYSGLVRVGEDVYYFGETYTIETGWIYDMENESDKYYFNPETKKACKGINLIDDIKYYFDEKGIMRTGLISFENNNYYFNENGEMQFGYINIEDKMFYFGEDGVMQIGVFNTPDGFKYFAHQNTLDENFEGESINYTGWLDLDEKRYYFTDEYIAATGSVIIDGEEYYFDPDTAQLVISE
Y pestis TopoI: blocks Yersinia pestis topoisomerase I activity; AID 504884; hit rate 0.064% among 360,000; Y. pestis Topo-I cleavage product accumulation, plate reader; activity, % at 10 µM; in the data active means activity above about 50%, passing the limit was not always enough
PrP 5UTR inh: suppresses PrP 5' UTR mRNA reporter expression | cell-based PrP 5' UTR mRNA reporter, plate reader | inhibition, % (concentration not given with the values) | hit rate 0.35% among 340,000 | AID 488862; in the data active means inhibition above about 52%; further: 0 = median of the neutral control wells
Vc quorum ag-1: quorum light induction in luxS cqsA deficient V. cholerae; V. cholerae BH1578 lux reporter, luminescence, 6 h; activation, % at 18.7 µM; hit rate 0.16% among 350,000; AID 588436; in the data active means activation mostly above about 9.7%, no sharp cut-off
Vc quorum ag-2: inducers of V. cholerae quorum light production without autoinducers; activation, % at 50 µM; shares compounds with Vc quorum ag-1; V. cholerae BH1578 lux reporter, luminescence, 6 h; 620 tested, under 10 active; call rule not given here
HeLa tox: HeLa cell viability loss at 24 h; 25 tested, under 10 active; shares compounds with Vc quorum ag-1; activity change, negative = cytotoxicity, % at 35 µM; CellTiter-Glo ATP luminescence;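 active means signal drop with fitted half-maximal concentration at or below twice the highest valid dose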
The depositor's hits bear a star; i = inactive; . = no result shown. Rows were chosen to be rich in hits. Some 0.65% of all compounds tested hit in one or more screens of this group.

SMILES | UGM FP inh | TcdB GH inh | Y pestis TopoI | PrP 5UTR inh | Vc quorum ag-1 | Vc quorum ag-2 | others
CCC(Oc1ccccc1)C(=O)Nc1ccc(-c2nnc(-c3ccco3)o2)cc1 (stereo not given) | 3 | . | 12 | -42 | 17* | 0
CCOc1ccc(S(=O)(=O)Nc2ccc(C(=O)NCC(c3ccco3)N3CCCCC3)cc2)cc1 (stereo not given) | -1 | 1 | 14 | -11 | 14 | 0
O=[N+]([O-])c1cccc(CN2CCN(c3cccc4[nH]ccc34)CC2)c1 | 2 | 5 | -8 | -20 | 1 | .
O=S(=O)(NC1CCCC1)c1ccc(S(=O)(=O)NC2CCCC2)cc1 | 2 | . | 3 | -45 | -2 | .
COc1ccccc1NS(=O)(=O)c1cccc(C(=O)NCC(c2ccco2)N2CCCCC2)c1 (stereo not given) | . | 0 | 7 | -8 | 14 | 0
CCCN1CCN(C(=O)CCCNC(=O)Cn2cnc3sc(C)c(C)c3c2=O)CC1 | 0 | . | 2 | -25 | 14 | 5
C[C@H]1CN([C@@H](C)CO)C(=O)c2cccc(NC(=O)Nc3cccc4ccccc34)c2O[C@H]1CN(C)C(=O)NC1CCCCC1 | . | 0 | . | . | . | .
O=[N+]([O-])c1ccc(N(CCO)CCO)c2c1no[n+]2[O-] | . | 4 | 1 | . | 39* | 2
Cc1ccc(C)c(OCCC(=O)OCC(=O)NC2CC2)c1 | 0 | 3 | 4 | -29 | 27 | 0
CCCCN1C(=O)C(O)(CC(=O)c2ccccn2)c2ccccc21 (stereo not given) | 0 | 0 | -5 | 7 | 44* | 200
Cc1c(NC(=O)NC(=O)c2ccc(F)cc2)c(=O)n(-c2ccccc2)n1C | 1 | . | 1 | -8 | i | .
COc1ccccc1NC(=O)COC(=O)c1cc2ccccc2s1 | . | . | . | . | . | . | HeLa tox=9
Cc1ccc(S(=O)(=O)NCc2cccnc2)cc1C(=O)NC1CCCCC1 | 0 | 2 | -9 | -14 | 14 | 0
CCCCCc1c(C)nc(N2CCc3ccccc3C2)[nH]c1=O | . | . | 2 | . | 25* | 15
C[C@@H]1CN([C@H](C)CO)C(=O)c2cc(NC(=O)c3ccncc3)ccc2O[C@@H](C)CCCCO[C@H]1CN(C)Cc1ccc(C(=O)O)cc1 | . | 1 | . | . | . | .
COc1cccc(S(=O)(=O)Nc2ccc3c(c2)[C@@H]2C[C@H](CC(=O)NCC(F)(F)F)O[C@H](CO)[C@@H]2O3)c1 | . | 1 | . | . | . | .
O=C(Nc1ccccc1)c1cccc(C(F)(F)F)c1 | -2 | . | -3 | -12 | 9 | .
CCC(=O)Nc1ccc2c(c1)C(=O)N(C)C[C@@H](OC)[C@H](C)CN(C(=O)Nc1ccccc1F)[C@H](C)CO2 | . | 0 | . | . | . | .
Cc1onc(-c2ccccc2)c1C(=O)n1cccn1 | 0 | . | 5 | -8 | 22* | 0
Oc1ccc(-c2cn3c(n2)SCC3)cc1 | 2 | . | -3 | -8 | 17* | 0
CCOC(=O)c1cnc2nc(C(F)(F)F)[nH]n2c1=O | -1 | . | -1 | -17 | 17* | 0
Cc1nc2cc(-c3ccc(Cl)cc3)nn2c(C)c1CCC(=O)NC(C)c1ccc2c(c1)OCCO2 (stereo not given) | 1 | 1 | 30 | 40 | 0 | .
C=CCOC(=O)c1[nH]c2c(c1C)C(=O)CC(c1ccco1)C2 (stereo not given) | 1 | . | . | . | . | .
CC(C)NC(=O)N(C)C[C@H]1Oc2ncc(C#CCC3CCCC3)cc2C(=O)N([C@H](C)CO)C[C@@H]1C | . | -4 | . | . | . | .
Cc1ccc(Cn2c(=N)c(S(=O)(=O)c3ccc(Br)cc3)cc3c(=O)n4ccccc4nc32)cc1 | 2 | . | 3 | -29 | i | .
CC(C)Cn1c(CN2CCN(C)C(CCO)C2)nc2ccccc21 (stereo not given) | -4 | 1 | -3 | -61 | 72* | 0
Cn1cc(C(=O)C(=O)NC2CC2)c2ccccc21 | . | 0 | 3 | -9 | -3 | .
COc1ccc(C(CNC(=O)c2oc3ccc(Br)cc3c2C)N2CCCCC2)cc1 (stereo not given) | 0 | -1 | 10 | -51 | -1 | .
COc1ccccc1NC(=O)N1C[C@H](O)COC[C@@H]2O[C@H](CC(=O)NCc3ccccc3)CC[C@H]21 | . | 1 | . | . | . | .
CCCNC(=O)[C@H]1[C@H](CO)[C@H]2Cn3c(ccc(C4=CCCC4)c3=O)[C@@H]1N2CCC(F)(F)F | . | 0 | . | . | . | .
